# Measured values as given in PMC4081100, “A DNA-binding-site landscape and regulatory network analysis for NAC transcription factors in Arabidopsis thaliana”.
# Experiments:
# Assay in all cases: universal protein binding microarray (PBM); transcription factors of Arabidopsis thaliana; high values mean tight binding
# [1] = target: T1, GST-ANAC092(1-176) (Arabidopsis thaliana, UniProt Q9FKA0 1-176); details: protein: recombinant; tags: GST; chain copies: 2; dsDNA, one strand shown
# T1 sequence: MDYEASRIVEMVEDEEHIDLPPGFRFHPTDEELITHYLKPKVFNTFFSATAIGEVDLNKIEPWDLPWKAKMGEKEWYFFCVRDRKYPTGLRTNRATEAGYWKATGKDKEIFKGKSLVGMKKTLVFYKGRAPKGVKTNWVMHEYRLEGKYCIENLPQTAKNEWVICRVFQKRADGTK
# Outline: (§1)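 For zinc-finger proteins, zinc acetate was added while GST-tagged NAC-domain, full-length or DNA-binding-domain proteins were induced in cells. Purification used glutathione–Sepharose 4B, and quantification used A280 or anti-GST western blot. Custom all-10-mer Agilent 4 × 180K arrays, made double-stranded by primer extension, each received a protein at 200 to 500 nM final in duplicate. Scoring covered gapped and ungapped 8-mers, with binding given as the normalised enrichment score (E-score).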
# [2] = target: T2, GST-ATAF1 NAC domain (Arabidopsis thaliana, UniProt Q39013 7-158); details: protein: recombinant; tags: GST; chain copies: 2; dsDNA, one strand shown
# T2 sequence: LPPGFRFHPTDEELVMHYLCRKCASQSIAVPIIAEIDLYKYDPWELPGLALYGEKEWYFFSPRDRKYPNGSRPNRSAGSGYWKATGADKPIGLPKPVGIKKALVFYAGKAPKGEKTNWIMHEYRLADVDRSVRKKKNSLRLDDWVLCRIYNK
# Outline: as §1
# [3] = target: T3, GST-ANAC092(1-285) full length (Arabidopsis thaliana, UniProt Q9FKA0 1-285); details: protein: recombinant; tags: GST; chain copies: 2; dsDNA, one strand shown
# T3 sequence: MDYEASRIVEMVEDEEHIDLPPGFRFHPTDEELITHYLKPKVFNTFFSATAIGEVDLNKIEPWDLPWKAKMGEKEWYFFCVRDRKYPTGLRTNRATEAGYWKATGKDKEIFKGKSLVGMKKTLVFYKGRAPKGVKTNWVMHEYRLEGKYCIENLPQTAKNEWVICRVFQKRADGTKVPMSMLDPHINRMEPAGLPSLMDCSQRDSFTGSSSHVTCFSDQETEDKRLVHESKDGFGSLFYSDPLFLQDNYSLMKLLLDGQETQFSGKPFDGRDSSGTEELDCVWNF
# Outline: as §1
# [4] = target: T4, GST-NAP(1-166) (Arabidopsis thaliana, UniProt O49255 1-166); details: protein: recombinant; tags: GST; chain copies: 2; dsDNA, one strand shown
# T4 sequence: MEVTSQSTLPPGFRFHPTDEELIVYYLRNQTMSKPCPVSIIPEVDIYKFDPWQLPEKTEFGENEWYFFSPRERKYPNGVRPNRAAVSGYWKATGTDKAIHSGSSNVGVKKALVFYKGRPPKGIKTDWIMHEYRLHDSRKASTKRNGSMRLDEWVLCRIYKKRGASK
# Outline: as §1
# [5] = target: T5, GST-NST2(1-184) (Arabidopsis thaliana, UniProt Q9M274 1-184); details: protein: recombinant; tags: GST; chain copies: 2; dsDNA, one strand shown
# T5 sequence: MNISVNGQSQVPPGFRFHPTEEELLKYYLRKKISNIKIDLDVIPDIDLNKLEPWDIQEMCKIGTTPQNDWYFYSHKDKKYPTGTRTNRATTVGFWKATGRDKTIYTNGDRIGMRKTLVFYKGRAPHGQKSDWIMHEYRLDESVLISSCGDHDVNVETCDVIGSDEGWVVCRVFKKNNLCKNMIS
# Outline: as §1
# [6] = target: T6, GST-SND1(1-203) (Arabidopsis thaliana, UniProt Q9LPI7 1-203); details: protein: recombinant; tags: GST; chain copies: 2; dsDNA, one strand shown
# T6 sequence: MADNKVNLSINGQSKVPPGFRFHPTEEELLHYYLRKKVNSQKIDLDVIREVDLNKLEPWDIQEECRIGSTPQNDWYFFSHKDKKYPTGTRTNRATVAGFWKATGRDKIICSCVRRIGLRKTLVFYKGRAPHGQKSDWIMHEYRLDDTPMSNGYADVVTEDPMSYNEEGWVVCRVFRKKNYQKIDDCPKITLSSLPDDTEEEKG
# Outline: as §1
# [7] = target: T7, GST-VND7 NAC domain (Arabidopsis thaliana, UniProt Q9C8W9 9-158); details: protein: recombinant; tags: GST; chain copies: 2; dsDNA, one strand shown
# T7 sequence: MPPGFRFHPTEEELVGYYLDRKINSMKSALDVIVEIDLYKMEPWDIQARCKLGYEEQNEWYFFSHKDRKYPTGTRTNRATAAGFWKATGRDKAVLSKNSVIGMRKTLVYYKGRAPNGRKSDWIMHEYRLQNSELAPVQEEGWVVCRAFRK
# Outline: as §1
# [8] = target: GST-NTL6(1-168) (Arabidopsis thaliana, UniProt Q9SCK6 1-168); details: protein: recombinant; tags: GST; chain copies: 2; dsDNA, one strand shown
# Outline: as §1
# [9] = target: T8, GST-ANAC055(1-171) (Arabidopsis thaliana, UniProt Q9LDY8 1-171); details: protein: recombinant; tags: GST; chain copies: 2; dsDNA, one strand shown
# T8 sequence: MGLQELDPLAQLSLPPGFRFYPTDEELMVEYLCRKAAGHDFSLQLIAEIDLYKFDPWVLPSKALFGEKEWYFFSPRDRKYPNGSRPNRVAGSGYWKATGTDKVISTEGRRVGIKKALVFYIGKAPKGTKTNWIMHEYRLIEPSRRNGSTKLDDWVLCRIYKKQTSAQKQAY
# Outline: as §1
# [10] = target: T9, GST-NTL8 NAC domain (Arabidopsis thaliana, UniProt Q9XIN7 14-156); details: protein: recombinant; tags: GST; chain copies: 2; dsDNA, one strand shown
# T9 sequence: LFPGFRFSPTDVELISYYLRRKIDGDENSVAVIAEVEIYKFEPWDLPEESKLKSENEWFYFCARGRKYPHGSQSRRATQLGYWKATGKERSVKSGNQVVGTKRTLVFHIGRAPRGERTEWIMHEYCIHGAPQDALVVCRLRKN
# Outline: as §1
# [11] = target: GST-WRKY1(266-371) (Arabidopsis thaliana, UniProt Q9SI37 266-371); details: protein: recombinant; tags: GST; dsDNA, one strand shown
# Outline: as §1
# [12] = target: T10, GST-ANAC019 NAC domain (Arabidopsis thaliana, UniProt Q9C932 14-162); details: protein: recombinant; tags: GST; chain copies: 2; dsDNA, one strand shown
# T10 sequence: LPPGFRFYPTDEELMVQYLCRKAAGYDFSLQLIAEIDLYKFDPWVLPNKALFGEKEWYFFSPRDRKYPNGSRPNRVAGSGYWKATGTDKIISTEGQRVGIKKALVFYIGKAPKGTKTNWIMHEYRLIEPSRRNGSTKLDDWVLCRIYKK
# Outline: as §1
# GST-WRKY1(266-371), sequence (Q9SI37 266-371): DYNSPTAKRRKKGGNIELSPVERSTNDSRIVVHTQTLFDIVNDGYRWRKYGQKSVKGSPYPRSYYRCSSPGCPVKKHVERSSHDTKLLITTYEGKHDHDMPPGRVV
# GST-NTL6(1-168), sequence (Q9SCK6 1-168): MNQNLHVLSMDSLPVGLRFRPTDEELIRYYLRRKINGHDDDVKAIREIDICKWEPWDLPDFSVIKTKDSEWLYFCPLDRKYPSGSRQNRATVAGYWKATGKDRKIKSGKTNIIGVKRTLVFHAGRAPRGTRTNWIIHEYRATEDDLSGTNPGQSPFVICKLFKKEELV
Sequence,binding signal [1] [E-score],binding signal [2] [E-score],binding signal [3] [E-score],binding signal [4] [E-score],binding signal [5] [E-score],binding signal [6] [E-score],binding signal [7] [E-score],binding signal [8] [E-score],binding signal [9] [E-score],binding signal [10] [E-score],binding signal [11] [E-score],binding signal [12] [E-score]
ATCGCGTA,0.261,0.165,0.404,0.149,0.211,0.442,0.104,–,–,–,–,–
AGGGTAAA,0.1,–,0.0699,0.0883,0.14,0.153,0.108,0.0852,0.0614,0.429,–,–
TGACTTAA,–,0.107,0.102,–,0.183,0.249,0.089,0.342,–,–,0.427,–
GAAGAAAC,0.203,0.194,0.0911,–,0.197,0.126,0.0868,0.295,0.168,0.423,–,0.123
CCAAGTCA,–,–,–,–,–,0.0686,–,–,–,–,0.426,–
GTCAAACA,–,–,0.11,–,–,0.0891,0.0699,–,–,–,0.475,–
CCCCACCC,0.209,0.234,0.278,–,0.182,0.272,0.171,0.274,0.0515,0.277,–,0.177
CTTTCCTC,0.0932,–,–,–,–,0.147,0.0728,0.104,0.0748,0.453,–,0.0599
TCGCGTAA,0.283,0.141,0.385,–,0.259,0.459,0.14,0.0668,0.0885,–,–,–
AGGGGAAA,0.191,–,0.0577,0.101,–,0.0998,0.132,0.14,–,0.412,–,0.112
GGCGTCAA,–,–,–,–,–,0.0673,–,–,–,–,0.401,–
GCGTCAAC,0.119,–,0.109,–,0.0734,0.192,–,–,–,–,0.443,0.0778
AAGTCAAG,–,0.0757,0.14,–,0.0657,0.0903,–,0.113,–,–,0.479,–
